# From PubChem BioAssay (NCI)
# “And” between values parts separate entries of the source, which are not always exact repeats. Identical values can stand only once. This is part of a sample that, as a whole, favours compounds with a hit. Of some 79,000 tested, about 15% had one in any assay. The source holds several records for some structures; these can differ, active in one and inactive in another. The source made the active and inactive calls. No stated cut-off is given here; in the data, active means growth inhibition above about 70%; inactive means the rest.
# Key:
# [1] = NCI Yeast Anticancer Drug Screen. Data for the mec2-1 strain (AID 157); conditions: S. cerevisiae mec2-1 strain, stronger effect = higher value
# In short: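 Each compound was tested on mec2-1 yeast, a strain altered in DNA damage repair or cell cycle control. Growth inhibition is reported relative to vehicle.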
# [2] = NCI Yeast Anticancer Drug Screen. Data for the rad14 strain (AID 159);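 further: 0% = growth of vehicle-treated control cultures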; conditions: S. cerevisiae rad14 strain growth inhibition, stronger effect = higher value
# In short: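 DNA repair-defective yeast, compound-exposed; % growth inhibition derived by comparison with vehicle-treated controls.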
# [3] = NCI Yeast Anticancer Drug Screen. Data for the sgs1 mgt1 strain (AID 161);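 further: 0% = growth of cultures given vehicle only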; conditions: S. cerevisiae sgs1 mgt1 strain, stronger effect = higher value
# In short: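 Inhibition of yeast growth, normalised to vehicle-treated controls, is reported for a strain bearing genetic alterations in DNA damage repair.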
# [4] = NCI Yeast Anticancer Drug Screen. Data for the CLN2oe strain (AID 163);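 further: 0% = growth of vehicle-only control cultures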; conditions: S. cerevisiae CLN2oe strain, stronger effect = higher value
# In short: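 First, the altered yeast strain was treated with each compound; second, its growth was measured; finally, inhibition was derived by comparison with vehicle controls.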
# [5] = NCI Yeast Anticancer Drug Screen. Data for the cln2 rad14 strain (AID 165);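 further: 0% = growth equal to vehicle treated cultures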; conditions: S. cerevisiae cln2 rad14 strain, stronger effect = higher value
# In short: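 Test compounds were added to cln2 rad14 yeast cultures; inhibition of growth was then determined by comparison with vehicle treatment.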
# [6] = NCI Yeast Anticancer Drug Screen. Data for the bub3 strain (AID 167); conditions: S. cerevisiae bub3 mutant strain, stronger effect = higher value
# In short: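 In this screen, a yeast mutant lacking normal mitotic checkpoint function is challenged with compound. Relative growth versus vehicle gives the inhibition value.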
# [7] = NCI Yeast Anticancer Drug Screen. Data for the wt2 strain (AID 169);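 further: 0% = growth of vehicle-treated yeast cultures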; conditions: S. cerevisiae wt2 strain growth inhibition, stronger effect = higher value
# In short: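 The panel's yeast strains carry defined changes in DNA repair or cell cycle genes. Each strain is grown with compound, and growth loss is scored relative to vehicle.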
# [8] = NCI Yeast Anticancer Drug Screen. Data for the mlh1 strain (AID 171);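 further: 0% = growth of vehicle-treated control cultures of the same strain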; conditions: S. cerevisiae mlh1 strain growth inhibition, stronger effect = higher value
# In short: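 Inhibition values reflect reduced yeast growth in the presence of compound, referenced to vehicle controls, using a strain chosen for its alteration in DNA repair or cell cycle control.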
# [9] = NCI Yeast Anticancer Drug Screen. Data for the sgs1 strain (AID 173);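 further: 0% = growth of vehicle-only control cultures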; conditions: S. cerevisiae sgs1 mutant, stronger effect = higher value
# In short: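 Vehicle-treated cultures served as reference for growth inhibition of a yeast strain altered in DNA damage repair or cell cycle control after compound exposure.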
# [10] = NCI Yeast Anticancer Drug Screen. Data for the mlh1 rad18 strain (AID 175); conditions: S. cerevisiae mlh1 rad18 strain growth inhibition, stronger effect = higher value
# In short: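 Inhibition values reflect reduced growth of mutant yeast versus vehicle-treated controls following compound exposure; the mutations affect DNA damage repair.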
# [11] = NCI Yeast Anticancer Drug Screen. Data for the rad18 strain (AID 177); conditions: S. cerevisiae rad18 mutant growth inhibition, stronger effect = higher value
# In short: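 Steps: expose repair-mutant yeast to compound; measure growth; express as inhibition relative to vehicle control.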
# [12] = NCI Yeast Anticancer Drug Screen. Data for the rad52 strain (AID 147);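 further: 0% = growth of vehicle-treated control cultures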; conditions: S. cerevisiae rad52 mutant growth inhibition, stronger effect = higher value
# In short: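 Inhibition of yeast growth, referenced to vehicle controls, was the measured output for a strain with defective DNA damage repair.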
# [13] = NCI Yeast Anticancer Drug Screen. Data for the wt1 strain (AID 149);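 further: 0% = growth of vehicle-treated wt1 cultures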; conditions: S. cerevisiae wt1 strain (SPY 50644) growth inhibition, stronger effect = higher value
# In short: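 wt1 strain grown with compound or vehicle; inhibition taken from the growth difference.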
# [14] = NCI Yeast Anticancer Drug Screen. Data for the rad50EPP+ strain (AID 151);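 further: 0% = growth of vehicle-treated control cultures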; conditions: S. cerevisiae rad50 mutant strain, stronger effect = higher value
# In short: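 Genetically defined yeast (rad50EPP+, DNA damage repair alteration) is grown with compound, and inhibition of growth is expressed relative to vehicle-treated controls.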
# [15] = NCI Yeast Anticancer Drug Screen. Data for the mgt1 strain (AID 153); conditions: S. cerevisiae mgt1 mutant growth inhibition, stronger effect = higher value
# In short: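 In the mgt1 strain, test compounds were added and growth inhibition was determined relative to vehicle-treated controls.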
# [16] = NCI Yeast Anticancer Drug Screen. Data for the rad50 strain (AID 155);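 further: 0% = growth of vehicle-only cultures of the same strain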; conditions: S. cerevisiae rad50 strain growth inhibition, stronger effect = higher value
# In short: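 DNA repair mutant yeast, compound exposure, growth read-out; inhibition is taken relative to vehicle.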
# [17] = at 5.0 µM (retest, dose inferred, filed as 0.5)
# [18] = at 50.0 µM (retest, dose inferred, filed as 5.0)
smiles,measurement,setting,value
O=C1C=C(Cl)C(=O)C(c2ccc(Cl)cc2)=C1,growth inhibition,[1]; [17],21% (inactive)
same,growth inhibition,[1]; at 11.0 µM,67% (inactive)
same,growth inhibition,[1]; at 33.0 µM,98% (active)
same,growth inhibition,[1]; [18],99% (active)
same,growth inhibition,[1]; at 50.0 µM,92.5% (active)
same,growth inhibition,[1]; at 100.0 µM,97% (active)
same,growth inhibition,[2]; at 1.2 µM,11% (inactive)
same,growth inhibition,[2]; at 3.7 µM,23% (inactive)
same,growth inhibition,[2]; at 11.0 µM,42% (inactive)
same,growth inhibition,[2]; at 33.0 µM,95% (active)
same,growth inhibition,[2]; at 100.0 µM,96% (active)
same,growth inhibition,[3]; [17],17% (inactive)
same,growth inhibition,[3]; [18],95% (active)
same,growth inhibition,[3]; at 50.0 µM,93.5% (active)
same,growth inhibition,[4]; at 1.2 µM,31% (inactive)
same,growth inhibition,[4]; at 3.7 µM,32% (inactive)
same,growth inhibition,[4]; at 11.0 µM,69% (inactive)
same,growth inhibition,[4]; at 33.0 µM,98% (active)
same,growth inhibition,[4]; at 100.0 µM,96% (active)
same,growth inhibition,[5]; [17],24% (inactive)
same,growth inhibition,[5]; [18],98% (active)
same,growth inhibition,[5]; at 50.0 µM,90.8% (active)
same,growth inhibition,[6]; at 1.2 µM,5% (inactive)
same,growth inhibition,[6]; at 3.7 µM,20% (inactive)
same,growth inhibition,[6]; [17],6% (inactive)
same,growth inhibition,[6]; at 11.0 µM,62% (inactive)
same,growth inhibition,[6]; at 33.0 µM,98% (active)
same,growth inhibition,[6]; [18],98% (active)
same,growth inhibition,[6]; at 50.0 µM,91.8% (active)
same,growth inhibition,[6]; at 100.0 µM,94% (active)
same,growth inhibition,[7]; at 1.2 µM,-27% (inactive)
same,growth inhibition,[7]; at 3.7 µM,-9% (inactive)
same,growth inhibition,[7]; at 11.0 µM,13% (inactive)
same,growth inhibition,[7]; at 33.0 µM,94% (active)
same,growth inhibition,[7]; at 100.0 µM,96% (active)
same,growth inhibition,[8]; at 1.2 µM,34% (inactive)
same,growth inhibition,[8]; at 3.7 µM,61% (inactive)
same,growth inhibition,[8]; at 11.0 µM,84% (active)
same,growth inhibition,[8]; at 33.0 µM,97% (active)
same,growth inhibition,[8]; at 100.0 µM,96% (active)
same,growth inhibition,[9]; at 1.2 µM,18% (inactive)
same,growth inhibition,[9]; at 3.7 µM,37% (inactive)
same,growth inhibition,[9]; at 11.0 µM,66% (inactive)
same,growth inhibition,[9]; at 33.0 µM,98% (active)
same,growth inhibition,[9]; at 100.0 µM,96% (active)
same,growth inhibition,[10]; [17],39% (inactive)
same,growth inhibition,[10]; [18],97% (active)
same,growth inhibition,[10]; at 50.0 µM,91.6% (active)
same,growth inhibition,[11]; at 1.2 µM,16% (inactive)
same,growth inhibition,[11]; at 3.7 µM,-4% (inactive)
same,growth inhibition,[11]; at 11.0 µM,53% (inactive)
same,growth inhibition,[11]; at 33.0 µM,96% (active)
same,growth inhibition,[11]; at 100.0 µM,97% (active)
CS(=O)(=O)OCCN(CCOS(C)(=O)=O)c1ccc(C=Nc2ccc(-c3csc(COc4ccccc4)n3)cc2)cc1,growth inhibition,[12]; at 1.2 µM,15% (inactive)
same,growth inhibition,[12]; at 3.7 µM,29% (inactive)
same,growth inhibition,[12]; at 11.0 µM,76% (active)
same,growth inhibition,[12]; at 33.0 µM,96% (active)
same,growth inhibition,[12]; at 100.0 µM,93% (active)
same,growth inhibition,[13]; at 1.2 µM,-30% (inactive)
same,growth inhibition,[13]; at 3.7 µM,-33% (inactive)
same,growth inhibition,[13]; at 11.0 µM,-8% (inactive)
same,growth inhibition,[13]; at 33.0 µM,90% (active)
same,growth inhibition,[13]; at 100.0 µM,91% (active)
same,growth inhibition,[14]; at 1.2 µM,-2% (inactive)
same,growth inhibition,[14]; at 3.7 µM,-11% (inactive)
same,growth inhibition,[14]; at 11.0 µM,49% (inactive)
same,growth inhibition,[14]; at 33.0 µM,94% (active)
same,growth inhibition,[14]; at 100.0 µM,93% (active)
same,growth inhibition,[15]; at 1.2 µM,-22% (inactive)
same,growth inhibition,[15]; at 3.7 µM,-16% (inactive)
same,growth inhibition,[15]; at 11.0 µM,23% (inactive)
same,growth inhibition,[15]; at 33.0 µM,90% (active)
same,growth inhibition,[15]; at 100.0 µM,91% (active)
same,growth inhibition,[16]; at 1.2 µM,-29% (inactive)
same,growth inhibition,[16]; at 3.7 µM,-5% (inactive)
same,growth inhibition,[16]; [17],44% (inactive) and 40% (inactive)
same,growth inhibition,[16]; at 11.0 µM,63% (inactive)
same,growth inhibition,[16]; at 33.0 µM,93% (active)
same,growth inhibition,[16]; [18],95% (active) and 96% (active)
same,growth inhibition,[16]; at 50.0 µM,97% (active)
same,growth inhibition,[16]; at 100.0 µM,91% (active)
same,growth inhibition,[1]; at 1.2 µM,-46% (inactive)
same,growth inhibition,[1]; at 3.7 µM,-18% (inactive)
same,growth inhibition,[1]; [17],33% (inactive) and 34% (inactive)
same,growth inhibition,[1]; at 11.0 µM,41% (inactive)
same,growth inhibition,[1]; at 33.0 µM,93% (active)
same,growth inhibition,[1]; [18],96% (active)
same,growth inhibition,[1]; at 50.0 µM,98.2% (active)
same,growth inhibition,[1]; at 100.0 µM,91% (active)
same,growth inhibition,[2]; at 1.2 µM,-25% (inactive)
same,growth inhibition,[2]; at 3.7 µM,14% (inactive)
same,growth inhibition,[2]; at 11.0 µM,59% (inactive)
same,growth inhibition,[2]; at 33.0 µM,95% (active)
same,growth inhibition,[2]; at 100.0 µM,94% (active)
same,growth inhibition,[3]; [17],-12% (inactive) and 26% (inactive)
same,growth inhibition,[3]; [18],-64% (inactive) and 98% (active)
same,growth inhibition,[3]; at 50.0 µM,84.8% (active) and 97.7% (active)
same,growth inhibition,[4]; at 1.2 µM,1% (inactive)
same,growth inhibition,[4]; at 3.7 µM,4% (inactive)
same,growth inhibition,[4]; at 11.0 µM,45% (inactive)
same,growth inhibition,[4]; at 33.0 µM,93% (active)
same,growth inhibition,[4]; at 100.0 µM,90% (active)
same,growth inhibition,[5]; [17],-2% (inactive) and 25% (inactive)
same,growth inhibition,[5]; [18],-80% (inactive) and 96% (active)
same,growth inhibition,[5]; at 50.0 µM,85.3% (active) and 95.8% (active)
same,growth inhibition,[6]; at 1.2 µM,-36% (inactive)
same,growth inhibition,[6]; at 3.7 µM,-16% (inactive)
same,growth inhibition,[6]; [17],-4% (inactive) and 19% (inactive)
same,growth inhibition,[6]; at 11.0 µM,47% (inactive)
same,growth inhibition,[6]; at 33.0 µM,91% (active)
same,growth inhibition,[6]; [18],-73% (inactive) and 96% (active)
same,growth inhibition,[6]; at 50.0 µM,84.5% (active) and 96.2% (active)
same,growth inhibition,[6]; at 100.0 µM,88% (active)
same,growth inhibition,[7]; at 1.2 µM,-4% (inactive)
same,growth inhibition,[7]; at 3.7 µM,11% (inactive)
same,growth inhibition,[7]; at 11.0 µM,54% (inactive)
same,growth inhibition,[7]; at 33.0 µM,92% (active)
same,growth inhibition,[7]; at 100.0 µM,91% (active)
same,growth inhibition,[8]; at 1.2 µM,-24% (inactive)
same,growth inhibition,[8]; at 3.7 µM,-17% (inactive)
same,growth inhibition,[8]; at 11.0 µM,42% (inactive)
same,growth inhibition,[8]; at 33.0 µM,94% (active)
same,growth inhibition,[8]; at 100.0 µM,92% (active)
same,growth inhibition,[9]; at 1.2 µM,11% (inactive)
same,growth inhibition,[9]; at 3.7 µM,14% (inactive)
same,growth inhibition,[9]; at 11.0 µM,64% (inactive)
same,growth inhibition,[9]; at 33.0 µM,93% (active)
same,growth inhibition,[9]; at 100.0 µM,92% (active)
same,growth inhibition,[10]; [17],81% (active) and 65% (inactive)
same,growth inhibition,[10]; [18],95% (active) and 97% (active)
same,growth inhibition,[10]; at 50.0 µM,97.2% (active)
same,growth inhibition,[11]; at 1.2 µM,15% (inactive)
same,growth inhibition,[11]; at 3.7 µM,61% (inactive)
same,growth inhibition,[11]; at 11.0 µM,84% (active)
same,growth inhibition,[11]; at 33.0 µM,95% (active)
same,growth inhibition,[11]; at 100.0 µM,91% (active)
